Our source for the growth values is PubChem BioAssay (NCI).

Each structure is given as a SMILES string. This is part of a sample that, as a whole, favours compounds with a hit. Of some 83,000 tested, about 20% had one in any assay.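 Treatment: one concentration, 48 hours, 96-well format. Scoring: percent growth, with anything below 10 considered active.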 A number with no mark means an inactive call. Active and inactive are the calls of the source.

Some test systems named below: NCI-H23 lung; NCI-H226 lung; NCI-H322M lung; HOP-62 NSCLC; NCI-H460 lung; HOP-92 NSCLC; NCI-H522 lung; A549/ATCC NSCLC; 786-0 renal; COLO 205 colon; DU-145 prostate; K-562 leukemia; MALME-3M melanoma; MDA-MB-231 breast; RXF 393 renal; SF-268 CNS; SF-295 CNS; SF-539 CNS; UACC-257 melanoma; M14 melanoma.
What all share (assay): NCI-60 one-dose screen, 48 h (100 = growth as untreated, 0 = no growth, -100 = all killed)
Common to all, as to details: 10 µM unless noted

As for `CCCNS(=O)(=O)c1ccc(Cl)cc1`, the growth with NCI-H23 lung is 104%; with NCI-H226 lung it was 113%; with NCI-H322M lung, 93.6%; in the test with HOP-62 NSCLC it was 86.6%; in the test on NCI-H460 lung it was 103%; in the test with HOP-92 NSCLC, 104%. Further, the growth is 96.6% in the test with NCI-H522 lung; 94.5% in the test on A549/ATCC NSCLC; 97.6% in the test on 786-0 renal; 102% in the test with COLO 205 colon; 109% in the test with DU-145 prostate; 104% in the test with K-562 leukemia. Further, the growth in the test with MALME-3M melanoma was 105%; in the test with MDA-MB-231 breast, 102%; with RXF 393 renal it was 114%; in the test on SF-268 CNS, 106%; in the test on SF-295 CNS, 87.8%; with SF-539 CNS, 98.1%. In addition, the growth in the test with UACC-257 melanoma is 101%.

`CCOC(=O)CNC(=O)Sc1ccc(C(C)(C)C)cc1`: the growth is 98.1% in the test with NCI-H23 lung; 87.2% in the test with NCI-H226 lung; 79.6% with NCI-H322M lung; 122% in the test on HOP-62 NSCLC; 102% in the test on NCI-H460 lung; 138% with HOP-92 NSCLC. For the same molecule, the growth in the test on NCI-H522 lung is 69.6%; in the test with A549/ATCC NSCLC it was 109%; with 786-0 renal, 102%; in the test with COLO 205 colon, 119%; in the test on DU-145 prostate, 114%; in the test with K-562 leukemia, 71.9%. Further, the growth in the test with MALME-3M melanoma is 90.7%; with MDA-MB-231 breast, 105%; with RXF 393 renal it was 118%; with SF-268 CNS, 107%; with SF-295 CNS it was 102%; in the test with SF-539 CNS it was 94%. Besides, the figures for the growth in the test on UACC-257 melanoma and in the test on M14 melanoma were 111% and 102%, respectively.

For the molecule `O=c1[nH]c(=O)c2cc(Cl)cc(Cl)c2[nH]1`, the growth in the test with NCI-H23 lung was 101%; in the test on NCI-H226 lung, 96.8%; in the test on NCI-H322M lung, 94.8%; with HOP-62 NSCLC it was 113%; with NCI-H460 lung it was 112%; in the test on HOP-92 NSCLC it was 104%. For the same molecule, the growth with NCI-H522 lung was 99.7%; in the test with A549/ATCC NSCLC, 108%; in the test with 786-0 renal it was 101%; with COLO 205 colon, 117%; in the test with DU-145 prostate, 136%; in the test with K-562 leukemia it was 106%. Also, the growth in the test on MALME-3M melanoma was 116%; in the test on MDA-MB-231 breast, 107%; in the test with RXF 393 renal, 113%; with SF-268 CNS, 109%; with SF-295 CNS, 114%; in the test on SF-539 CNS it was 99.5%. Further, the growth with UACC-257 melanoma was 93%; in the test with M14 melanoma it was 102%.

As for `CC(=O)O[C@H]1CC[C@]2(C)C3=C(C(=O)C[C@H]2C1(C)C)[C@]1(C)CC[C@H]([C@H](C)CCC(=O)O)[C@@]1(C)CC3=O`, the growth was 98.3% with NCI-H23 lung; 107% in the test with NCI-H226 lung; 105% with NCI-H322M lung; 95.4% in the test on HOP-62 NSCLC; 89.8% with NCI-H460 lung; 107% in the test on HOP-92 NSCLC. Moreover, the growth in the test on NCI-H522 lung is 81.8%; with A549/ATCC NSCLC, 101%; in the test with 786-0 renal, 107%; in the test on COLO 205 colon, 103%; in the test with DU-145 prostate, 108%; in the test with K-562 leukemia, 86.8%. Besides, the growth with MALME-3M melanoma is 98.1%; in the test on MDA-MB-231 breast, 107%; in the test with RXF 393 renal, 110%; in the test with SF-268 CNS it was 111%; in the test on SF-295 CNS it was 96.4%; with SF-539 CNS it was 96.2%. The growth was 113% with UACC-257 melanoma and 99.3% with M14 melanoma.

For `COC(=O)Cc1cc(COC(C)=O)ccc1C`, the growth with NCI-H23 lung is 104%; in the test on NCI-H226 lung, 107%; in the test on NCI-H322M lung it was 110%; in the test on HOP-62 NSCLC it was 110%; in the test with NCI-H460 lung, 109%; with HOP-92 NSCLC it was 79%. Besides, the growth is 99.2% with NCI-H522 lung; 99.1% in the test on A549/ATCC NSCLC; 100% in the test on 786-0 renal; 120% in the test with COLO 205 colon; 116% with DU-145 prostate; 108% in the test on K-562 leukemia. In addition, the growth is 110% in the test on MALME-3M melanoma; 125% with MDA-MB-231 breast; 107% in the test on RXF 393 renal; 113% in the test on SF-268 CNS; 121% with SF-295 CNS; 111% in the test with SF-539 CNS. Besides, the growth is 108% in the test with UACC-257 melanoma and 106% with M14 melanoma.

Take `CCN1CCCC(N2c3ccccc3Sc3ccccc32)C1` (stereo not drawn): the growth was 103% with NCI-H23 lung; 113% in the test on NCI-H226 lung; 86% in the test with NCI-H322M lung; 104% in the test with HOP-62 NSCLC; 104% with NCI-H460 lung; 74% with HOP-92 NSCLC. For the same molecule, the growth is 94.9% in the test with NCI-H522 lung; 103% in the test with A549/ATCC NSCLC; 87.7% with 786-0 renal; 96.6% with COLO 205 colon; 94.1% in the test on DU-145 prostate; 91.8% with K-562 leukemia. The growth in the test on MALME-3M melanoma is 92.1%; in the test with MDA-MB-231 breast it was 76.5%; with RXF 393 renal, 104%; with SF-268 CNS, 103%; with SF-295 CNS it was 107%; in the test with SF-539 CNS it was 103%. In the test with UACC-257 melanoma, the growth is 104%.

Take `FC(F)(F)c1cc(NC2=NCCN=C(Nc3cc(C(F)(F)F)cc(C(F)(F)F)c3)SS2)cc(C(F)(F)F)c1`: the growth in the test on NCI-H23 lung is 47.2%; in the test with NCI-H226 lung it was 67.9%; in the test on NCI-H322M lung, 90.1%; in the test with HOP-62 NSCLC, 74.8%; with NCI-H460 lung it was 40%; in the test with HOP-92 NSCLC, 0.524% (active). In addition, the growth was 13.1% in the test with NCI-H522 lung; 49.1% in the test on A549/ATCC NSCLC; 70.6% with 786-0 renal; 49.1% with COLO 205 colon; 66.6% in the test with DU-145 prostate; 28.8% in the test on K-562 leukemia. The growth with MALME-3M melanoma was 37%; in the test on MDA-MB-231 breast, 73.2%; in the test on RXF 393 renal, 77.6%; in the test with SF-268 CNS, 74.2%; in the test with SF-295 CNS, 52.6%; in the test on SF-539 CNS, 81.3%. Also, the growth is 64.4% in the test with UACC-257 melanoma and 82.1% with M14 melanoma.

As for `O=C(CCl)Nc1ccccc1SCc1cc(Cl)cc2c1OCOC2`, the growth with NCI-H23 lung was 82.7%; in the test with NCI-H226 lung it was 82.8%; with NCI-H322M lung it was 89.7%; in the test on HOP-62 NSCLC, 100%; in the test on NCI-H460 lung, 105%; in the test with HOP-92 NSCLC, -6.11% (active). Also, the growth was -74.8% (active) in the test with NCI-H522 lung; 96.5% with A549/ATCC NSCLC; 99.6% with 786-0 renal; 95.7% in the test with COLO 205 colon; 101% with DU-145 prostate; 32.1% in the test with K-562 leukemia. Further, the growth in the test with MALME-3M melanoma was -69.1% (active); in the test on MDA-MB-231 breast, 88.6%; with RXF 393 renal, 77.1%; in the test on SF-268 CNS, 93.8%; in the test with SF-295 CNS, 94%; in the test on SF-539 CNS, 93.5%. Besides, the growth in the test with UACC-257 melanoma is 101%; in the test with M14 melanoma it was 69.8%.
